# Results as given in ChEMBL document CHEMBL2218924, “A broad activity screen in support of a chemogenomic map for kinase signalling research and drug discovery” (Biochem J, 2013).
# Key:
# [1] = biological target: T1, Serine/threonine-protein kinase 17A (Homo sapiens) (UniProt Q9UEE5); settings: at 10 µM
# T1 sequence (whole entry): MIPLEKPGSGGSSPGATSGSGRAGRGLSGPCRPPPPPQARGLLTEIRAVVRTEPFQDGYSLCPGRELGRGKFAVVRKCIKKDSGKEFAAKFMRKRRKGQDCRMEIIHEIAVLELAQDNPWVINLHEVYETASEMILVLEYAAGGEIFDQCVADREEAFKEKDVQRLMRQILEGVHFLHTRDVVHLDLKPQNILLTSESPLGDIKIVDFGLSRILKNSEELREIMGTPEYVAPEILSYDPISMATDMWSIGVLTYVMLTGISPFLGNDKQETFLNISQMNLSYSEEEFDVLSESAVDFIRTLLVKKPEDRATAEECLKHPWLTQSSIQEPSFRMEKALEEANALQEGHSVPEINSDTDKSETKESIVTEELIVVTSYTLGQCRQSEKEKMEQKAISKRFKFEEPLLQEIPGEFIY
# [2] = biological target: T2, Dual specificity tyrosine-phosphorylation-regulated kinase 2 (Homo sapiens) (UniProt Q92630); settings: at 1 µM
# T2 sequence (whole entry): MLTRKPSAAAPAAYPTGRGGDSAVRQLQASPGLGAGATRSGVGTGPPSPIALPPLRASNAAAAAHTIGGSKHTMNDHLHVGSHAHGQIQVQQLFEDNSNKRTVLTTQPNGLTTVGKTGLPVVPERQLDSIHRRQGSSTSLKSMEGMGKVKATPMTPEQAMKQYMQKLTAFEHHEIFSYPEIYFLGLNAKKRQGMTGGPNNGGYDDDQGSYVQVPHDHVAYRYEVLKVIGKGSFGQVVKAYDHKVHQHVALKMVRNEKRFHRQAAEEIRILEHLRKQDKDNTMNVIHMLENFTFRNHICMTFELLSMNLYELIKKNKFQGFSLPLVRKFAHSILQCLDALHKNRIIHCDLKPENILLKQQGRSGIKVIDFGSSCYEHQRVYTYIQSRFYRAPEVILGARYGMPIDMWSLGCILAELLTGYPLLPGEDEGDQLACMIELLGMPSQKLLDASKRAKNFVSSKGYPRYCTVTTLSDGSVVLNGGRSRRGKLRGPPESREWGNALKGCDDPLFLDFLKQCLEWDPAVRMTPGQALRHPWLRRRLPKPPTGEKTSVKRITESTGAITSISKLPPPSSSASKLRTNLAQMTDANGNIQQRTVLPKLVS
# [3] = biological target: T2, Dual specificity tyrosine-phosphorylation-regulated kinase 2 (Homo sapiens); settings: at 10 µM
# [4] = biological target: T3, Ephrin type-A receptor 1 (Homo sapiens) (UniProt P21709); settings: at 1 µM
# T3 sequence (whole entry): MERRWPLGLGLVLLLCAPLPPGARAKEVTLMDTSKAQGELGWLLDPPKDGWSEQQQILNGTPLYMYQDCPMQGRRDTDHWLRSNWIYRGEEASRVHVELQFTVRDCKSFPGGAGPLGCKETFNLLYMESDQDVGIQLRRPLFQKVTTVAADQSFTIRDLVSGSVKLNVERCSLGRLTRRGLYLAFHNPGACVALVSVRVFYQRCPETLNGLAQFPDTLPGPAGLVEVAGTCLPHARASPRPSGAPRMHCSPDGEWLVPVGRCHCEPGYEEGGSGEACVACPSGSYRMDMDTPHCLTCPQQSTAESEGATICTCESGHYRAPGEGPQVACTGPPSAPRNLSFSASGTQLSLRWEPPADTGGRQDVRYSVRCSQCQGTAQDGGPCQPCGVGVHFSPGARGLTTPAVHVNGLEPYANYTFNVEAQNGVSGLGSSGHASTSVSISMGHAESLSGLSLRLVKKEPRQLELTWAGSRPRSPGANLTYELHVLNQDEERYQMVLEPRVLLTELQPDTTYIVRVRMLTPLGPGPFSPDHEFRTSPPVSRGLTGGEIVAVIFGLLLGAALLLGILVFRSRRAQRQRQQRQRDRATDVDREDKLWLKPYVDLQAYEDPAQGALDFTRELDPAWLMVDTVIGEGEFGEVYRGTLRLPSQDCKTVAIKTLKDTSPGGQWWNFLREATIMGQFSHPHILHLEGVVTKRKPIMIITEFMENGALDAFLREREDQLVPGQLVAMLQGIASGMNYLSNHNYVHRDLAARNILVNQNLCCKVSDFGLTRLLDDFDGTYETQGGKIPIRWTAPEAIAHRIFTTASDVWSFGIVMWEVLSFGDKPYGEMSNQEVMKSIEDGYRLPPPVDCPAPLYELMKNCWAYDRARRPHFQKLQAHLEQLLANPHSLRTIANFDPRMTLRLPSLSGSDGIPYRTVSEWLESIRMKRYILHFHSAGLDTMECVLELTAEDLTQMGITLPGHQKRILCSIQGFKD
# [5] = biological target: T3, Ephrin type-A receptor 1 (Homo sapiens); settings: at 10 µM
# [6] = biological target: Ephrin type-A receptor 2 (Homo sapiens) (UniProt P29317); settings: at 1 µM
# [7] = biological target: Ephrin type-A receptor 2 (Homo sapiens) (UniProt P29317); settings: at 10 µM
# [8] = biological target: T4, Ephrin type-A receptor 3 (Homo sapiens) (UniProt P29320); settings: at 1 µM
# T4 sequence (whole entry): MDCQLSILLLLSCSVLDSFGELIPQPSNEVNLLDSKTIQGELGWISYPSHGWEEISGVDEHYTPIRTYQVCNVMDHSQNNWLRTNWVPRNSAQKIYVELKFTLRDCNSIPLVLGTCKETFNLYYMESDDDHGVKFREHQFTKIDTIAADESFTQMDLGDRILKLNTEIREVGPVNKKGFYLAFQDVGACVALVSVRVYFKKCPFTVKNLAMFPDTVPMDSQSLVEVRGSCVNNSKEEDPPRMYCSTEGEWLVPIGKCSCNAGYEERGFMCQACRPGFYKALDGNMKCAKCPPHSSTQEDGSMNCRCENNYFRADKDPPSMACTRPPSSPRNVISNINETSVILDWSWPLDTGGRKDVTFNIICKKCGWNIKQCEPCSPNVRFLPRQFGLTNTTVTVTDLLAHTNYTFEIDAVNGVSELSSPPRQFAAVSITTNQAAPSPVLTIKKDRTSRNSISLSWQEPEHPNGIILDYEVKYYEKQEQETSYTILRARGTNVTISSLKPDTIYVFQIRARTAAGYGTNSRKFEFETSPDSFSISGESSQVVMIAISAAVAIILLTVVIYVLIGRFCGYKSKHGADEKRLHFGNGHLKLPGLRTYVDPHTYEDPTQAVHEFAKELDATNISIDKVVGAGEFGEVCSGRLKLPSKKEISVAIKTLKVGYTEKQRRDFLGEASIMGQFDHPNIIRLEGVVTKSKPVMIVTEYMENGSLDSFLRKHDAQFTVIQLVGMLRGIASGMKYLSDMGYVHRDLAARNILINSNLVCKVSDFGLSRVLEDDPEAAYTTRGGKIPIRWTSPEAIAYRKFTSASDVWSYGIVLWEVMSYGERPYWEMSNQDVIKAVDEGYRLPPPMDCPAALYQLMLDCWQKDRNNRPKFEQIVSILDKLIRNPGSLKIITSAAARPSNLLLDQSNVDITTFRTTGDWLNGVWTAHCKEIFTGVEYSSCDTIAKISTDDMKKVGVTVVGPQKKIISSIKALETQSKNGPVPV
# [9] = biological target: Epidermal growth factor receptor (Homo sapiens) (UniProt P00533); settings: at 1 µM
# [10] = biological target: Epidermal growth factor receptor (Homo sapiens) (UniProt P00533); settings: at 10 µM
# Chain of Ephrin type-A receptor 2 (Homo sapiens) (P29317 whole entry): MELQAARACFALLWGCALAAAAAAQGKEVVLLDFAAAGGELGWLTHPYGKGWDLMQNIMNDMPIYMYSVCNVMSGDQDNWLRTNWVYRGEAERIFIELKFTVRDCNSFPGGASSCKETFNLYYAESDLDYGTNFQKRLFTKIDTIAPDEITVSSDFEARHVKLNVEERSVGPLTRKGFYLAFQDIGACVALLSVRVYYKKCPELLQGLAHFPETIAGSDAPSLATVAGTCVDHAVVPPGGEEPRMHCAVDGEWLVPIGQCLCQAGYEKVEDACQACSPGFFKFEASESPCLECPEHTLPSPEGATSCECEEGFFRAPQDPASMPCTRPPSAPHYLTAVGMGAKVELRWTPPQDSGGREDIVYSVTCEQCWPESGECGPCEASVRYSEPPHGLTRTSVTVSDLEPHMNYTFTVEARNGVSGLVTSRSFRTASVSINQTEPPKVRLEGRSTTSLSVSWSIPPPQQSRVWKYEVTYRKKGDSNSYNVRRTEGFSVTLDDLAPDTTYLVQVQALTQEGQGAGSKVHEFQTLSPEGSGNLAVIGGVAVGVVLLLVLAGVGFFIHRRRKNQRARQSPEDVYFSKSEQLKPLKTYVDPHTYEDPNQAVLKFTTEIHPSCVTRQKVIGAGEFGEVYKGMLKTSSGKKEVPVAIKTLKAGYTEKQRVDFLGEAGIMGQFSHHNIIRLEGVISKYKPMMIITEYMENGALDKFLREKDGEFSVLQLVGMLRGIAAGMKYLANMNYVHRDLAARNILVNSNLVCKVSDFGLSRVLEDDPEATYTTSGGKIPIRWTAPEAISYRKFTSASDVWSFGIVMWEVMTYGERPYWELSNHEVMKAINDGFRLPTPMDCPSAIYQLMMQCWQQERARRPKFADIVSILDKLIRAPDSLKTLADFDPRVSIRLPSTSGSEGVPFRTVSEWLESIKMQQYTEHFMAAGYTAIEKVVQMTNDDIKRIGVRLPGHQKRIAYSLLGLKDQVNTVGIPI
# Chain of Epidermal growth factor receptor (Homo sapiens) (P00533 whole entry): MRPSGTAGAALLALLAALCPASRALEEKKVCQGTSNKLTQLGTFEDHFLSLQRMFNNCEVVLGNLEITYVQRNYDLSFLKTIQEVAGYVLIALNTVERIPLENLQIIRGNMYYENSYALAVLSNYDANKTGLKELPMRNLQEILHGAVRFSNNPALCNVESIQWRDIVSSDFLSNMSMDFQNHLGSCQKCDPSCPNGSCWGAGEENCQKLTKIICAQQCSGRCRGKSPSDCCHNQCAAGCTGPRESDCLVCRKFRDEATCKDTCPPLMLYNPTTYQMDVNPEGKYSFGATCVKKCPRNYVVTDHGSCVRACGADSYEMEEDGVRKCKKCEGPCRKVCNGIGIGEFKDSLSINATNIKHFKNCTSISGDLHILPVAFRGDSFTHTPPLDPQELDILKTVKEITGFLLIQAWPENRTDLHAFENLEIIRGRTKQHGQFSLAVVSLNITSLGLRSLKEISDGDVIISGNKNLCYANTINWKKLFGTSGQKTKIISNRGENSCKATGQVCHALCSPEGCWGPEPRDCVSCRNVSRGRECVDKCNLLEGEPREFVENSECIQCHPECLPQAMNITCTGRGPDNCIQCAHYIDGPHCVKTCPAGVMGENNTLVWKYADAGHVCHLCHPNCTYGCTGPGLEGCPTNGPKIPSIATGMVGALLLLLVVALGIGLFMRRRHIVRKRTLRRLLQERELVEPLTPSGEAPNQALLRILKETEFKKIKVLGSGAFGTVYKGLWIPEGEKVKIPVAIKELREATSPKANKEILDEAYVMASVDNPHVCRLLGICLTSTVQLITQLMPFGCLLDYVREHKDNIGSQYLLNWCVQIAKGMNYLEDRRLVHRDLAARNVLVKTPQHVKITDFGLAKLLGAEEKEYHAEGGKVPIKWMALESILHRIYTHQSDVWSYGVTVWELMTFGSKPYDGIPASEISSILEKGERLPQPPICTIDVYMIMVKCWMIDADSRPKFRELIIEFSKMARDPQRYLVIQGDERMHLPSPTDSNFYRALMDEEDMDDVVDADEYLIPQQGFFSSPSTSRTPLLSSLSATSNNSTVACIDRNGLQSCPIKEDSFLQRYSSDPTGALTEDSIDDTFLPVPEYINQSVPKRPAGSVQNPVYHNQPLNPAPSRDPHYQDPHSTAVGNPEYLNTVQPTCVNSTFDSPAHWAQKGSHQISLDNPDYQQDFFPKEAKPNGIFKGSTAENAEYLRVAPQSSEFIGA
Structure (SMILES),residual activity [1],residual activity [2],residual activity [3],residual activity [4],residual activity [5],residual activity [6],residual activity [7],residual activity [8],residual activity [9],residual activity [10]
CC(C)n1cnc2/c(=N/c3cccc(Cl)c3)nc(NCCO)[nH]c21,83%,95%,69%,86%,42%,82%,65%,82%,,
Cn1cnc2cc3c(Nc4cccc(Br)c4)ncnc3cc21,28%,98%,79%,60%,49%,89%,62%,90%,,
O=C1NC(=O)/C(=C/c2ccc3c(c2)OC(F)(F)O3)S1,99%,86%,65%,93%,96%,107%,115%,103%,116%,119%
COc1ccc(OC)c2c(=S)c3ccccc3[nH]c12,97%,90%,66%,113%,88%,96%,101%,90%,,
COc1cccc(-c2cc(=O)c3ccccc3o2)c1N,70%,100%,94%,99%,92%,97%,117%,110%,,
Cc1cc(Nc2nc(-c3ccccc3)nc3ccccc23)n[nH]1,14%,,41%,36%,18%,75%,43%,54%,,
Oc1c2ccccc2c2c3c(cccc13)N=N2,2%,4%,-5%,67%,42%,88%,60%,75%,,
O=C1Nc2ccc(Br)cc2/C1=C\c1cc2c([nH]1)CCCC2,40%,97%,99%,,105%,112%,97%,108%,,
Cc1cncc2cccc(S(=O)(=O)N3CCCN(C(=O)CN)C[C@H]3C)c12,,91%,94%,54%,7%,92%,56%,96%,,
Cn1cc(/C=C2\C(=O)Nc3ccc(S(N)(=O)=O)cc32)c2ccccc21,3%,102%,99%,89%,107%,100%,72%,50%,,
Cc1nc(-c2ccccc2)c(-c2ccncc2)o1,77%,99%,87%,103%,81%,93%,59%,92%,,
COc1cc2ncc(-c3ccccc3)nc2cc1OC,,93%,99%,90%,94%,,93%,,,
Cc1ccc(NC2=CC(=O)c3sc(C)nc3C2=O)cc1,81%,85%,100%,95%,91%,95%,102%,92%,,
O=C1NC(=O)c2cc(Nc3ccc(F)cc3)c(Nc3ccc(F)cc3)cc21,64%,105%,101%,69%,52%,100%,80%,104%,,
c1ccc2c(-c3ccncc3)c[nH]c2c1,60%,77%,21%,87%,69%,104%,92%,106%,,
O=C1Nc2cc(Br)ccc2/C1=C1/Nc2ccccc2/C1=N\O,10%,,,99%,92%,27%,20%,25%,66%,33%
N#Cc1cnc2cnc(NCc3cccnc3)cc2c1Nc1ccc(F)c(Cl)c1,32%,,,95%,79%,96%,87%,96%,,
COc1cc2ncnc(Nc3ccc(O)c(Br)c3)c2cc1OC,18%,48%,10%,35%,8%,90%,30%,79%,,
